From PubChem BioAssay (NCI)
Compounds without any hit were thinned out: in the full panel of roughly 83,000, 20% have a hit.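 Single-concentration screen, 48 h exposure, 96-well plates. Endpoint: percent growth. Below 10 = active.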 Unmarked numbers belong to inactive results. Activity calls are given as the source filed them.

Experiments:
Assay in all cases: NCI-60 one-dose screen, 48 h (100 = growth as untreated, 0 = no growth, -100 = all killed)
Details in all cases: 10 µM unless noted
RPMI-8226 leukemia = system: RPMI-8226 leukemia
OVCAR-8 ovarian = system: OVCAR-8 ovarian
OVCAR-5 ovarian = system: OVCAR-5 ovarian
OVCAR-4 ovarian = system: OVCAR-4 ovarian
SK-OV-3 ovarian = system: SK-OV-3 ovarian
IGROV1 ovarian = system: IGROV1 ovarian
OVCAR-3 ovarian = system: OVCAR-3 ovarian
HS 578T breast = system: HS 578T breast
NCI/ADR-RES ovarian = system: NCI/ADR-RES ovarian
BT-549 breast = system: BT-549 breast
MDA-MB-435 melanoma = system: MDA-MB-435 melanoma
SW-620 colon = system: SW-620 colon
MCF7 breast = system: MCF7 breast
HCT-116 colon = system: HCT-116 colon
HCC-2998 colon = system: HCC-2998 colon
KM12 colon = system: KM12 colon
T-47D breast = system: T-47D breast

Structure (SMILES)	growth (RPMI-8226 leukemia)	growth (OVCAR-8 ovarian)	growth (OVCAR-5 ovarian)	growth (OVCAR-4 ovarian)	growth (SK-OV-3 ovarian)	growth (IGROV1 ovarian)	growth (OVCAR-3 ovarian)	growth (HS 578T breast)	growth (NCI/ADR-RES ovarian)	growth (BT-549 breast)	growth (MDA-MB-435 melanoma)	growth (SW-620 colon)	growth (MCF7 breast)	growth (HCT-116 colon)	growth (HCC-2998 colon)	growth (KM12 colon)	growth (T-47D breast)
CN(C)c1ccc(/C=c2\sc3nc4ccccc4n3c2=O)cc1	104%	106%	102%	107%	124%	77.2%	124%	101%	107%	118%	101%	102%	70.3%	105%	107%	104%	–
COc1ccc(/C=N/NC(=O)c2[nH]c3ccc(Br)cc3c2-c2ccccc2)s1	7.49% (active)	12.3%	51.2%	75.5%	25.7%	18%	22.8%	29.9%	15.8%	-15.9% (active)	-21.4% (active)	18.2%	6.97% (active)	-19.9% (active)	26.8%	3.72% (active)	–
Cc1ccc2ccc3ccc(C)nc3c2n1.Cc1ccc2ccc3ccc(C)nc3c2n1.Oc1c(Cl)cc(Cl)c2ccc(CN3CCCCC3)nc12.[Ru]	-46% (active)	-75.4% (active)	-72% (active)	-45.8% (active)	-72.6% (active)	-58.4% (active)	-95.3% (active)	-42.4% (active)	-24.4% (active)	-95.8% (active)	-90.5% (active)	-40% (active)	-75.1% (active)	-92% (active)	-90.1% (active)	-73.9% (active)	–
COc1ccc2[nH]cc(-c3cc(N)n4nc(-c5c[nH]c6ccc(OC)cc56)cc4n3)c2c1	-22.7% (active)	-62.6% (active)	8.81% (active)	-8.27% (active)	144%	44.5%	103%	121%	88.6%	105%	–	-16% (active)	2.38% (active)	–	-4.06% (active)	-37.8% (active)	-21.7% (active)
CN(C)CCCOc1c2ccc(Cl)cc2nc2c1oc1ccc(Cl)cc12	-20.8% (active)	26.7%	21.3%	50.6%	41.4%	6.89% (active)	45.4%	26.3%	-20.8% (active)	45.6%	–	-82.9% (active)	-80.9% (active)	10.8%	-67.9% (active)	-62.3% (active)	58.7%
O=C(Oc1ccc2ccc(=O)oc2c1)c1ccc(Cl)cc1	109%	105%	110%	119%	109%	104%	118%	103%	101%	101%	–	102%	94%	98.5%	102%	108%	105%
C#C[C@]1(O)CC[C@H]2[C@@H]3CC=C4c5sc(-c6ccc(F)cn6)nc5CC[C@]4(C)[C@H]3CC[C@@]21C	-26% (active)	42.8%	59.9%	57.8%	21.2%	49.8%	56.2%	-16.2% (active)	44.8%	7.85% (active)	18.1%	16.1%	12.1%	18.1%	65.1%	13.9%	–
Cc1sc2c(c1C)c(=O)nc1c(-c3nc(-c4ccc(F)cc4)no3)n[nH]n12	108%	104%	103%	112%	101%	102%	121%	105%	109%	102%	–	111%	89.7%	103%	104%	–	95.5%
COc1ccc(C(=O)/C=C/c2ccc(OCc3ccc(C)cc3)c(OC)c2)cc1OC	8.56% (active)	49.1%	95.4%	60.9%	100%	84%	76.8%	91.4%	53.7%	73.2%	–	45.5%	25.9%	25.3%	91.1%	51.5%	45.6%
CC(=O)Nc1cc(F)cc(-c2ccc3[nH]cc(-c4ccccc4)c3n2)c1	5.72% (active)	34%	27.4%	42.4%	13.6%	25.7%	32.5%	10.5%	33.5%	73.1%	9.43% (active)	-56.2% (active)	1.97% (active)	11.9%	-19% (active)	-41% (active)	–
O=C(N/N=C/c1ccco1)c1[nH]c2ccc(Br)cc2c1-c1ccccc1	8.9% (active)	5.2% (active)	36.7%	58.5%	36.1%	18.5%	21.5%	31.6%	20.5%	-17.1% (active)	0.898% (active)	24.8%	10.7%	-12.9% (active)	23%	12.8%	–
CN(C)CCCNc1c2ccc(Cl)cc2nc2c1oc1ccccc12	-21.1% (active)	-17.9% (active)	1.91% (active)	8.04% (active)	42%	-13% (active)	31%	37%	2.84% (active)	53.4%	-40.6% (active)	-1.01% (active)	–	–	-70.8% (active)	1.73% (active)	46.3%
C#Cc1nc(C2=C(C)C(=N\O)/C(=N/O)C2)cs1	72.2%	92.3%	109%	99%	105%	-14.1% (active)	118%	86.7%	38.5%	105%	93.7%	109%	72.5%	87.3%	113%	67.1%	–
N=C1CC(=O)NN1C(=O)CSc1nc2sc3c(c2c(=O)n1-c1ccc(Cl)cc1)CCCC3	102%	100%	104%	103%	98.2%	94.5%	122%	94.5%	115%	102%	106%	98%	91.8%	99%	116%	104%	–
N#Cc1ccc(C(=O)CSc2nc(Nc3ccc(S(N)(=O)=O)cc3)c3ccccc3n2)cc1	101%	109%	110%	113%	116%	110%	119%	103%	111%	111%	108%	103%	98.6%	100%	119%	107%	–
O=C(CN1C(=O)/C(=C/c2ccccc2)SC1=S)N1CCOCC1	89.6%	102%	97.6%	109%	95.4%	97.4%	–	106%	106%	97.5%	96.2%	87.2%	80.8%	98.3%	112%	–	77.9%
COc1cc(OC)c(C2C(Cl)C(=O)N2Nc2ncnc3ccccc23)cc1OC (stereo unspecified)	106%	104%	105%	104%	113%	83.5%	116%	107%	105%	89.6%	–	108%	83%	–	111%	101%	–
COc1cc(/C=C/C(=O)c2ccccc2)ccc1Oc1nc(NCCO)nc(N2CCOCC2)n1	54.5%	99.1%	108%	109%	99.3%	100%	–	98%	107%	92.4%	93.1%	60.9%	46.9%	–	113%	102%	93.6%
O=C1c2c(c3c4cc(Br)ccc4[nH]c3c3ccc4ccccc4c23)C(=O)N1CCO	80.3%	85.2%	108%	104%	89.3%	73.9%	–	103%	90.5%	105%	94.8%	75.9%	34.3%	84.2%	103%	–	51.5%
